The nature of assay [1]: Nuclear factor erythroid 2-related factor 2/antioxidant responsive element (Nrf2/ARE) small molecule agonists: qHTS cell viability counter screen in human keratinocytes (AID 1919968; active = well fitted curve in the direction sought with a large enough effect in the repeat runs; an effect the other way counts as inactive or inconclusive; also: nearly all actives have a fitted effect of over 55% in size). In outline: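 HaCaT ARE reporter line, 1,500 cells/well; 5 h settle, 37 C/5% CO2; cpd in DMSO pinned; 23 h exposure; CellTiter-Fluor, 1 h; fluorescence.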
Background: In qHTS, concentration-response curves come from the screen itself.

The nature of assay [2]: Nuclear factor erythroid 2-related factor 2/antioxidant responsive element (Nrf2/ARE) small molecule agonists: luciferase reporter gene qHTS assay in human keratinocytes (AID 1919969). Also: nearly all actives have a fitted effect of over 35% in size.
In assay [3] the target is Gonadotropin-releasing hormone receptor (Homo sapiens) (UniProt P30968). Briefly: Human gonadotropin-releasing hormone receptor (GnRHR) small molecule agonists, calcium flux assay in GnRHR-HEK293 cells (AID 1920063). Also: nearly all actives have a fitted effect of over 35% in size. In outline: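 GnRHR-HEK293, 1500 cells/well, 18 h 37 C/5% CO2; Ca dye 1 h 37 C; cpd pinned (DMSO), agonist mode; kinetic FL 480/540, 3 min, 1 s reads; 15 conc, n=3.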
Sequence of Gonadotropin-releasing hormone receptor (Homo sapiens) (P30968 whole entry, looked up): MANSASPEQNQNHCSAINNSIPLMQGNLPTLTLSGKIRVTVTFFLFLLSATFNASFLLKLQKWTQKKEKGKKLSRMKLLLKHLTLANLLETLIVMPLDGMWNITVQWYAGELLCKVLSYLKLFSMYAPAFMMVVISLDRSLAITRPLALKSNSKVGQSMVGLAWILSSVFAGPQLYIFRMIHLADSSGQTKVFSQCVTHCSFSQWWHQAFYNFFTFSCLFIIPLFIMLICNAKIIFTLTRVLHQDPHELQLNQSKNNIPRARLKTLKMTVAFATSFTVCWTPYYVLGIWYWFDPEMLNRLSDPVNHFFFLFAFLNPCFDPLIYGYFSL
(In general: A change in cytosolic calcium serves as a functional read-out for many receptors and channels.)

Assay [4] deals with KiSS-1 receptor (Homo sapiens) (UniProt Q969F8). Briefly: Human kisspeptin (KISS1R) small molecule agonists, calcium flux assay in KISS1R-HEK293 cells (AID 1920064; active = well fitted curve in the direction sought with a large enough effect in the repeat runs; an effect the other way counts as inactive or inconclusive). In outline:
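Stable human KISS1R HEK293 line; 18 h plating, 37 C/5% CO2; calcium dye 1 h 37 C; compound pin transfer; kinetic fluorescence Ex/Em 480/540, 3 min.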

A short description of assay [5]: G protein-coupled receptor (GPCR) small molecule agonists, calcium flux assay: HEK293 wild type cell line counter screen (AID 1920065). In short, it runs like this:
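Kinetic fluorescence at Ex/Em 480/540, recorded every second over 3 min, served as the read-out after compound addition. Each compound was tested at 15 concentrations in triplicate on cells pre-loaded with calcium dye for 1 h.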

The nature of assay [6]: p53 small molecule agonists, cell-based qHTS assay with human liver microsomes (AID 1963577).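 Also: p53 response element beta-lactamase reporter cells with liver microsomes plus NADPH.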 In outline: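 With metabolic activation: human liver microsomes (0.5 mg/mL final) plus NADPH (0.5 mg/mL final) added alongside compounds to p53RE-bla cells; 16 h 37 C exposure; beta-lactamase read by LiveBLAzer fluorescence.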
A short description of assay [7]: p53 small molecule agonists, cell-based qHTS assay with rat liver microsomes (AID 1963578). In short, it runs like this:
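Metabolic activation by rat liver microsomes and NADPH, each 0.5 mg/mL final, added right after compounds to p53RE-bla reporter cells (4,000/well, plated 5 h earlier). 16 h at 37 C, then LiveBLAzer substrate for 2 h at room temperature in the dark; fluorescence read-out.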

A short description of assay [8]: p53 small molecule agonists, cell-based qHTS assay with human liver microsomes: qHTS cell viability counter screen (AID 1963579). Also: nearly all actives have a fitted effect of over 45% in size. In outline: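 Metabolic activation used human liver microsomes and NADPH, both 0.5 mg/mL final, over 16 hours at 37 C on p53RE-bla cells (4,000/well). Cytotoxicity measured by CellTiter-Glo luminescence, 30 min at room temperature.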
The nature of assay [9]: p53 small molecule agonists, cell-based qHTS assay with rat liver microsomes: qHTS cell viability counter screen (AID 1963580). Also: nearly all actives have a fitted effect of over 45% in size. In short, it runs like this: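 p53RE-bla HCT-116 cells (4,000/well) rested 5 h at 37 C, then given Tox21 compounds in DMSO with rat liver microsomes (0.5 mg/mL final) plus NADPH (0.5 mg/mL final) for 16 h at 37 C. Viability read by CellTiter-Glo luminescence after 30 min at room temperature.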

Assay [10] is described as follows: p53 small molecule agonists, cell-based qHTS assay: qHTS cell viability counter screen (AID 1963581). Also: nearly all actives have a fitted effect of over 45% in size. In outline: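 HCT-116 p53RE-bla cells, 4,000/well, plated 5 h before compound pin transfer; 16 h at 37 C; bla substrate 2 h RT; then CellTiter-Glo, 30 min RT, luminescence.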
Assay [11] is described as follows: p53 small molecule agonists, cell-based qHTS assay (AID 1963582; active = well fitted activation curve with a large enough effect in the signal ratio in the repeat runs, not every such curve was filed as active; the % refers to the signal ratio). In outline:
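Reporter line: p53RE-bla. Pre-incubation 5 h, 37 C, 5% CO2; compound (DMSO, pin tool) 16 h, 37 C; B/G FRET substrate 2 h RT; fluorescence intensity read.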

The target in assay [12] is 5-hydroxytryptamine receptor 2A (Homo sapiens) (UniProt P28223). Briefly: 5-hydroxytryptamine receptor 2A (HTR2A) small molecule agonists, cell-based qHTS assay (AID 1963587). Also: nearly all actives have a fitted effect of over 30% in size. In outline: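 HTR2A-CHO cells, plated 18 h at 37 C/5% CO2, dye-loaded 1 h at 37 C; compounds in DMSO added by pin tool (agonist mode). Intracellular calcium flux read as kinetic fluorescence on FDSS over 2 min at 1 s intervals.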
Sequence of 5-hydroxytryptamine receptor 2A (Homo sapiens) (P28223 whole entry, looked up): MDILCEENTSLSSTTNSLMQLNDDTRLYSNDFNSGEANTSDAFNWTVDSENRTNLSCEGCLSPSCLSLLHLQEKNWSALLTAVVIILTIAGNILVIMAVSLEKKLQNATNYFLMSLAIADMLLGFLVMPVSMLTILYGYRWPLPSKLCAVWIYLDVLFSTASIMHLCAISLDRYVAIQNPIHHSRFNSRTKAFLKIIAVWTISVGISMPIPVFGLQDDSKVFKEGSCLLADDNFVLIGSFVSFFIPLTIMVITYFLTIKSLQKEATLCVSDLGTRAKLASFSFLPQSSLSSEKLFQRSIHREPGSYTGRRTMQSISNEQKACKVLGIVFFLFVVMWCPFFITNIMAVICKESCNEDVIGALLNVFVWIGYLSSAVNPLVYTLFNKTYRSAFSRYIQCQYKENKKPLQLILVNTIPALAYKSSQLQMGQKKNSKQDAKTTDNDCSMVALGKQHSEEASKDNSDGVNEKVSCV

For assay [13], the target named is Muscarinic acetylcholine receptor M1 (Homo sapiens) (UniProt P11229). The experiment in a line: Cholinergic receptor muscarinic 1 (CHRM1) small molecule antagonists, cell-based qHTS assay (AID 1963588). Also: nearly all actives have a fitted effect of over 40% in size. Also: potency is read from the fitted curve at half-maximal effect. In short, it runs like this: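 CHRM1-CHO calcium-flux assay, antagonist mode. Cells were seeded 18 h, dye-loaded 1 h at 37 C and given compound for 5 min at RT, then acetylcholine was added at 50nM. FDSS fluorescence was read 3 min; 15 concentrations, three runs.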
Sequence of Muscarinic acetylcholine receptor M1 (Homo sapiens) (P11229 whole entry, looked up): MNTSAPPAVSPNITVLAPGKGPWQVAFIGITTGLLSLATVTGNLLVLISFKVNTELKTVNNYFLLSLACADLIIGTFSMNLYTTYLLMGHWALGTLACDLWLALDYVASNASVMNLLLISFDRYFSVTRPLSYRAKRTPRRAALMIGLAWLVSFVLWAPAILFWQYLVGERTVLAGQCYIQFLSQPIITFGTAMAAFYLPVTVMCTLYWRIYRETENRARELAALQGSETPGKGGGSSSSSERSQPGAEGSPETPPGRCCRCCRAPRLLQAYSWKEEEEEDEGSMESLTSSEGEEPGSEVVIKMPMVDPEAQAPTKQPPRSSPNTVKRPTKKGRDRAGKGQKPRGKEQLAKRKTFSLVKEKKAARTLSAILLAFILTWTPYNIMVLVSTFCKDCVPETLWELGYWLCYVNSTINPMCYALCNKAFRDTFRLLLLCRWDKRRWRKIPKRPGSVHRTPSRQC

Assay [14] shares this target. The experiment in a line: Cholinergic receptor muscarinic 1 (CHRM1) small molecule agonists, cell-based qHTS assay (AID 1963589). Also: nearly all actives have a fitted effect of over 35% in size. In outline:
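Human M1 in stable CHO line; 18 h plating, 1 h dye load 37 C; cpd added (agonist mode); Ca2+ fluorescence kinetic read, 1 s intervals; 15 conc, 3 runs.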

Assay [15] can be described thus: cAMP Responsive Elements (CRE) small molecule agonists, cell-based qHTS assay (AID 1963590). In outline:
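HEK 293T CRE-bla, 2,000 cells/well, 18 h preincubation 37 C/5% CO2; cpds (DMSO) pinned, 3 h; LiveBLAzer B/G FRET substrate, 2 h RT.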

Assay [16] in a line: cAMP Responsive Elements (CRE) small molecule antagonists, cell-based qHTS assay (AID 1963591; active = well fitted inhibition curve with a large enough effect in the signal ratio in the repeat runs, not every such curve was filed as active; the % refers to the signal ratio). In outline:
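Beta-lactamase reporter read by FRET substrate (LiveBLAzer B/G) after 2 h at room temperature. CRE-bla HEK293T cells had received compound plus 0.25 uM (final) NKH477 for 3 h at 37 °C.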

In assay [17] the target is Beta-2 adrenergic receptor (Homo sapiens) (UniProt P07550). Briefly: Adrenergic beta2 receptor (ADRB2) small molecule antagonists, cell-based qHTS assay (AID 1963592). Also: series mostly up to about 92 µM; nearly all actives have a fitted effect of over 50% in size. In short, it runs like this:
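Cells (CHO, stable ADRB2 overexpression) incubated 18-20hr at 37C; compounds added from DMSO; agonist mix (1nM isoproterenol, 100uM IBMX, 25uM Ro-20-1724) added; 0.5hr RT; d2-cAMP and anti-cAMP-cryptate added; 1hr RT; 665/615 nm read.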

Assay [18] has the same target. Briefly: Adrenergic beta2 receptor (ADRB2) small molecule agonists, cell-based qHTS assay (AID 1963593).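 Also: CHO cells stably overexpressing human ADRB2.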 In short, it runs like this:
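CHO cells stably over-expressing ADRB2 were plated overnight at 37C, then dosed with compounds plus a stimulation mix containing 100uM IBMX and 25uM Ro-20-1724 for 0.5hr at room temperature. cAMP was measured by HTRF competition, 1hr.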

For assay [19], the target named is D(2) dopamine receptor (Homo sapiens) (UniProt P14416). Briefly: Dopamine D2 receptor (DRD2) small molecule agonists, cell-based qHTS assay (AID 1963594). Also: nearly all actives have a fitted effect of over 35% in size. In short, it runs like this:
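HEK293 cells stably expressing DRD2 were cultured 24 h at 37 C, then given Ro20-1724 (0.1 mM final) and compounds for 10 min at room temperature. NKH477 (200nM) was then added for 30 min. cAMP was read by HTRF.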

Assay [20] shares this target. Briefly: Dopamine D2 receptor (DRD2) small molecule antagonists, cell-based qHTS assay (AID 1963595; active = well fitted inhibition curve with a large enough effect in the signal ratio in the repeat runs, with a control signal flat; the % refers to the signal ratio). In short, it runs like this: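 Human DRD2 antagonist qHTS measuring cAMP by HTRF. The cells are exposed to compound for 10 min, then to NKH477 (200 nM) and quinpirole (12 nM) for 30 min at RT, with Ro20-1724 (0.1 mM) present throughout.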

Structures are written as SMILES. Values without a mark were called inactive. Results filed as inconclusive are left out. Calls of active or inactive are those of the source. Unless noted, calls follow the shape of the full dose curve.
% is scaled to controls: 0 for no effect and ±100 for the full control effect.

Sequence of D(2) dopamine receptor (Homo sapiens) (P14416 whole entry, looked up): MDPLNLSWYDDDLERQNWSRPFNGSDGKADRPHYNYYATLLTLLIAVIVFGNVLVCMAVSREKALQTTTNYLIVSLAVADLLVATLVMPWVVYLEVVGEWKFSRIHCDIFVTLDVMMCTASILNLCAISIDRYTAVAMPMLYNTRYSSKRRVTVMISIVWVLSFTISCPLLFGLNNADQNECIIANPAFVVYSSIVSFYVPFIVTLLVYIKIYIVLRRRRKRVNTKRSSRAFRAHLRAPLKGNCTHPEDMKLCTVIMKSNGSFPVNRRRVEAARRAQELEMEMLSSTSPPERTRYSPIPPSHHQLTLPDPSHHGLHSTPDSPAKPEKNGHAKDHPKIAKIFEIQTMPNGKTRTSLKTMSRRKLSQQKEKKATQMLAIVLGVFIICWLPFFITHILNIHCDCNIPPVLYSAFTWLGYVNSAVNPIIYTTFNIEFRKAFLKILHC
Sequence of Beta-2 adrenergic receptor (Homo sapiens) (P07550 whole entry, looked up): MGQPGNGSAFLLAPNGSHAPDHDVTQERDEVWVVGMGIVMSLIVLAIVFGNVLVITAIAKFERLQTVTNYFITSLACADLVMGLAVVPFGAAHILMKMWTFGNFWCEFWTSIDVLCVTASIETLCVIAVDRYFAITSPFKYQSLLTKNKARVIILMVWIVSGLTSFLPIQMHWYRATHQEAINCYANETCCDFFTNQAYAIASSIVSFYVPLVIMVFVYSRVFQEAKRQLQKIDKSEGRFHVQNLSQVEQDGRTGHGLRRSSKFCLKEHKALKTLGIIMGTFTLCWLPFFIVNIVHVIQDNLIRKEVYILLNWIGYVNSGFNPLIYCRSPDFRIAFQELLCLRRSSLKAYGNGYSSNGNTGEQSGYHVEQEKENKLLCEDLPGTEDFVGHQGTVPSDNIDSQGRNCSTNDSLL
Sequence of KiSS-1 receptor (Homo sapiens) (Q969F8 whole entry, looked up): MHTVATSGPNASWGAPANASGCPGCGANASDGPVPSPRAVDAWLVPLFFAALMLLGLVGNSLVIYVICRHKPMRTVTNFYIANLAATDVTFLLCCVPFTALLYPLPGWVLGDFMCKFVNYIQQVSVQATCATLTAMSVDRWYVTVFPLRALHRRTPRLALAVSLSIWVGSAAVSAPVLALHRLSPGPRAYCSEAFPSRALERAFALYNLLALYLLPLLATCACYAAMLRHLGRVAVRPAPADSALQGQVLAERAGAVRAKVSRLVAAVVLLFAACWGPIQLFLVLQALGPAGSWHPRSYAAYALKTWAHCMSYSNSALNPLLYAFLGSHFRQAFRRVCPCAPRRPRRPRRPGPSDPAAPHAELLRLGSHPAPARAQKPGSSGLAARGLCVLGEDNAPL

Consider `CCOC(=O)c1ccc(OC(=O)CCCCCN=C(N)N)cc1`, for which the Potency entry in [1], in assay [2], in assay [3], in assay [6], in assay [7] and in assay [8] was “inactive” each time. For the same compound, the Potency entry in assay [9], in [10], in assay [11], in assay [12], in assay [14] and in assay [15] was “inactive” throughout. Moreover, the Potency result in [16], in assay [17], in assay [18] and in assay [19] was “inactive” in each case. Further, the result in [4] and in [5] was inactive. The Potency in assay [13] was 7.29 µM (active).
Turning to `NC(Cc1ccc(Cl)cc1)C(=O)O` (stereo unspecified), the activity change, negative = cytotoxicity in assay [1] was -10.3% [at 0.349 µM]; in assay [8], -1.01% [at 0.249 µM]; in assay [9], -0.306% [at 0.249 µM]; in [10] it was 8.87% [at 0.249 µM]. Further, in assay [2], the activity, positive = activation is -1.51% [at 0.349 µM]. The activity change in [3] was -0.23% [at 0.217 µM, active compounds read high]. Moreover, the activation is -1.07% [at 0.29 µM] in assay [4]; 1.18% [at 0.217 µM] in [5]; 1.9% [at 0.249 µM] in assay [6]; 0.185% [at 0.249 µM] in assay [7]; -0.216% [at 0.249 µM] in assay [11]; -0.299% [at 0.29 µM] in assay [14]. Further, the activation in assay [15] is -0.737% [at 0.349 µM]; in [19] it was 0.127% [at 0.349 µM]. For the same compound, the activity, negative = inhibition in assay [13] was 9.51% [at 0.232 µM]. In addition, the figures for the activity change, negative = inhibition in [16], in assay [17] and in assay [20] were 2.88% [at 0.349 µM], -0.117% [at 0.349 µM] and 0.383% [at 0.348 µM], respectively.
`CCN(CC)c1cccc(C)c1`: the Potency result in assay [1], in assay [2], in assay [3], in assay [6], in assay [7] and in [8] was “inactive” in each case. The Potency entry in assay [9], in assay [10], in assay [11], in [13], in assay [14] and in assay [15] was “inactive” each time. The Potency entry in assay [16], in assay [17] and in assay [20] was “inactive” throughout. Moreover, the result in assay [4] and in assay [5] was inactive.
Consider `NC(=O)CC[C@@H](N)C(=O)O`, for which the Potency entry in [1], in [2], in assay [3], in assay [6], in assay [7] and in assay [8] was “inactive” each time. Further, the Potency result in assay [9], in assay [10], in [11], in assay [13], in assay [14] and in [15] was “inactive” each time. The Potency entry in assay [16], in assay [17], in [19] and in assay [20] was “inactive” throughout. For the same compound, the outcome in assay [4] and in assay [5] was inactive.
With `C=CC(OCC)OCC`, the Potency result in assay [1], in assay [2], in assay [3], in assay [6], in assay [7] and in assay [8] was “inactive” each time. The Potency entry in [9], in assay [10], in assay [11], in [13], in [14] and in assay [16] was “inactive” throughout. In addition, the Potency entry in assay [17] and in assay [20] was “inactive” in each case. The result in assay [4] and in assay [5] was inactive.
In the case of `O=C(CCN1CCN2CCCC2C1)N1c2ccccc2Sc2ccc(Cl)cc21` (stereo unspecified), the activity change, negative = cytotoxicity is -13.5% [at 19 µM] in [1], -1.69% [at 13.5 µM] in assay [8], 2.61% [at 13.5 µM] in [9] and -8.91% [at 13.5 µM] in [10]. The activity, positive = activation in assay [2] was -8.3% [at 19 µM]. Besides, in assay [3], the activity change was 0.23% [at 11.8 µM, active compounds read high]. Moreover, the activation in assay [4] is -1.39% [at 15.8 µM]; in [5], 0.367% [at 11.8 µM]; in [6] it was -1.04% [at 13.5 µM]; in [7] it was 1.06% [at 13.6 µM]; in assay [11], -0.768% [at 13.5 µM]; in [14], 0.0294% [at 15.8 µM]. Moreover, the activation in assay [15] was 0.0795% [at 19 µM]; in [19] it was -31% [at 19 µM]. Moreover, the activity change, negative = inhibition was -4.08% [at 18.9 µM] in assay [16], 0.603% [at 19 µM] in assay [17] and -8.25% [at 18.9 µM] in [20].
On to `CCc1cccc(CC)c1N(COC)C(=O)CS(=O)(=O)O`, for which the Potency entry in [1], in assay [2], in assay [3], in assay [6], in assay [7] and in [8] was “inactive” each time. Also, the Potency result in assay [9], in [10], in [11], in [13], in assay [14] and in [15] was “inactive” each time. Further, the Potency result in assay [16] and in assay [19] was “inactive” in each case. Further, the result in assay [4] and in assay [5] was inactive.
